MLL AF4-AF9 inh: inhibitors of AF4 peptide binding to AF9, primary screen, biochemical, AlphaScreen, biotin-AF4 peptide, FLAG-AF9, single point; inhibition, % at 10 µM; Protein AF-9 (Homo sapiens), P42568; actives 0.47% (n = 350,000); AID 651704, 2012;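 active means every replicate reaching a set inhibition limit, whatever the replicate mean, cut at about 25% in these data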
CASP6 VEID inh: human caspase-6 inhibitors, primary screen, biochemical, VEID-R110 fluorescence, single point, set 2 | purified caspase-6, Z-VEID-R110 cleavage fluorescence | inhibition, % at 12.5 µM | AID 686996, 2013 | actives 0.53% (n = 350,000);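 active means mean inhibition across replicates at least about 35%, with every replicate also reaching that limit, limit read from the data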
RAD54 branch: inhibitors of human RAD54 branch migration, primary screen, biochemical, fluorescence, single point; AID 602329, 2012; RAD54 Holliday junction branch migration, FAM/BHQ fluorescence; inhibition, % at 10.4 µM; actives 0.14% (n = 360,000);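 active means mean normalized replicate activity at least 40 and at least half of replicates scoring 40 or more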;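 further: inhibitors cause a drop in the FAM fluorescence signal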
Target sequence (Q92698 whole entry, looked up): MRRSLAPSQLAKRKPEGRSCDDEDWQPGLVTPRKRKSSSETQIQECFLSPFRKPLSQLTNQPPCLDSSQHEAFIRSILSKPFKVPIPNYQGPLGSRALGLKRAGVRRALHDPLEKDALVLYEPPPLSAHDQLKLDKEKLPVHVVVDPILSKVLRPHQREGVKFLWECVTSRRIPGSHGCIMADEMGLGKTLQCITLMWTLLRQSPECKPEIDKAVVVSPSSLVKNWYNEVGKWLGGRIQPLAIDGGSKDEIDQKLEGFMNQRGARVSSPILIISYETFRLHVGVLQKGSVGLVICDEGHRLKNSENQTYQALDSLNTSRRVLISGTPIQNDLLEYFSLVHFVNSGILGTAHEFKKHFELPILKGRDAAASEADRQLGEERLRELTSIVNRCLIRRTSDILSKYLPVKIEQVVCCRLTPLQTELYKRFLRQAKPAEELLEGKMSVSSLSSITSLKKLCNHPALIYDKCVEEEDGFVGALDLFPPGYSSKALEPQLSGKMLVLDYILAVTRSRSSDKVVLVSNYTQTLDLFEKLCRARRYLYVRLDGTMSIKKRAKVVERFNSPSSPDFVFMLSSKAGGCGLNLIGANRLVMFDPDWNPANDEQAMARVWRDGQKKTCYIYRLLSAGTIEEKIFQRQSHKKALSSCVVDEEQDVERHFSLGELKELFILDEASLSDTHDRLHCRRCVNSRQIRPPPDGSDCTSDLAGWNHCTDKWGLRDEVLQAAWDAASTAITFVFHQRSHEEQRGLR
N-glyco inh: increase of ERlucT glycosylation luciferase signal, primary screen, N-linked glycosylation inhibitor project, D54 ERlucT cells, luminescence, set 2; D54 ERlucT glycosylation luciferase reporter, 24 h; percent of 100 nM tunicamycin response; AID 588692, 2011; actives 0.23% (n = 360,000); reporter increase, % at 12.5 µM;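 active means mean luciferase reporter signal, scaled so untreated is 0 and the glycosylation-blocking control 100, at or above a set limit in every replicate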;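 further: luciferase carries N-glycosylation sites so blocking glycosylation raises the light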
RAD52 anneal inh: RAD52 DNA annealing inhibitors, primary screen, biochemical, FRET, single point, set 2; recombinant RAD52 DNA annealing, FRET fluorescence; inhibition, % at 18.7 µM; actives 0.46% (n = 360,000); AID 651710, 2012;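 active means every replicate showing at least 50% inhibition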
DNA binder FP: DNA-binding compounds via dye displacement, dose response, artefact control for RAD52 inhibitor project, biochemical, fluorescence polarization, cherry-pick; Salmon sperm DNA/acridine orange FP displacement; AC50, µM; shares compounds with RAD52 anneal inh; actives 8% (n = 1,000);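 active means fitted half-maximal concentration for signal loss at or below twice the highest dose tested, in every separate run, actives reach about 64 µM in these data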
Large screens that a line does not name were inactive (follow-up assays come after a bar, where shown). In the library only some 1.2% were active in any assay of this set; here they are far more common.

COc1cc2[nH]c(=O)c(C(=O)NCCCN3CCOCC3)c(O)c2cc1OC	RAD52 anneal inh 67 (no result: RAD54 branch) | DNA binder FP inactive
O=C(CN1CCOCC1)N[C@@H]1CC[C@@H](CCn2cc(C3CCCC3)nn2)O[C@@H]1CO	none (no result: RAD54 branch, N-glyco inh)
CC(C)C[C@@H]1CN=C(N)N1C[C@@H]1CCCN1C[C@@H](C(C)C)N1C[C@@H](Cc2ccccc2)N(CCc2ccc(Cl)c(Cl)c2)C1=N	RAD52 anneal inh 51 | DNA binder FP inactive
COc1ccc(Cl)c2sc(N(CCN(C)C)C(=O)c3ccc4c(c3)OCCO4)nc12	RAD52 anneal inh 91 (no result: RAD54 branch) | DNA binder FP inactive
CCN(CC)CCCNc1nc2ccccc2c2[nH]c3ccc(OC)cc3c12	MLL AF4-AF9 inh inconclusive, RAD52 anneal inh 105.5 (no result: RAD54 branch) | DNA binder FP 6.48µM
Cc1c(N=C2C=C(Br)C(=O)C(Br)=C2)c(=O)n(-c2ccccc2)n1C	none (no result: RAD54 branch)
C[C@@H]1CN([C@H](C)CO)C(=O)Cc2cc(NS(C)(=O)=O)ccc2O[C@H]1CN(C)C(=O)Nc1ccc(F)cc1	none (no result: N-glyco inh)
CCN(CC)CCN1CCn2c3c(c4cc(C)ccc42)CCCC31 (centres undefined)	MLL AF4-AF9 inh 27, RAD52 anneal inh 63 (no result: RAD54 branch) | DNA binder FP inactive
Oc1c(CN2CCOCC2)cc(CN2CCOCC2)c(O)c1O	RAD52 anneal inh 61 | DNA binder FP inactive
C=CCN1Cc2ccccc2[C@H]2OC(c3ccc(OCCCO)cc3)=N[C@@]2(CCS(=O)(=O)c2ccccc2)C1=O	none (no result: N-glyco inh)
COc1cc2c(cc1OC)-c1cc3ccc(OC)c(OC)c3c[n+]1CC2	RAD54 branch 60, RAD52 anneal inh 80 | DNA binder FP inactive
NCC12CC3CC(C1)CC(c1ccc(Br)cc1)(C3)C2	RAD52 anneal inh 56.6 | DNA binder FP inactive
NC(COCc1ccccc1)c1csc(Nc2ccc(C(=O)c3ccccc3)cc2)n1 (centres undefined)	RAD52 anneal inh 58.1 | DNA binder FP inactive
Cc1ccc2nc(N3C(=O)C(O)=C(C(=O)c4ccco4)C3c3cccs3)sc2c1 (centres undefined)	none (no result: MLL AF4-AF9 inh, CASP6 VEID inh, RAD54 branch, RAD52 anneal inh)
CCOCCCNCc1ccc(OC)cc1	none (no result: MLL AF4-AF9 inh, CASP6 VEID inh, RAD52 anneal inh)
N#C[C@H]1[C@H](c2ccccc2-c2ccccc2)[C@H](CO)N1C(=O)NC1CCCCC1	none (no result: RAD54 branch, N-glyco inh)
CN(C)CCCN(C(=O)c1cc2cc([N+](=O)[O-])ccc2s1)c1nc2cc3c(cc2s1)OCCO3	RAD52 anneal inh 51 | DNA binder FP inactive
NNC(=S)NC1CC2CC1C1C=CCC21 (centres undefined)	none (no result: MLL AF4-AF9 inh)
NC(=NCc1ccc2c(c1)OCO2)NC(=O)c1ccccc1	RAD52 anneal inh 51.2 (no result: RAD54 branch) | DNA binder FP inactive
COc1ccc2c3c([nH]c2c1)[C@@H](CO)N(C(=O)c1ccc(F)cc1)CC31CN(C(=O)CC2CC2)C1	none (no result: RAD54 branch, N-glyco inh)
O=C(NCc1ccc(F)cc1)c1cccc2c1C(=O)c1ccc(Cl)cc1S2(=O)=O	none (no result: RAD54 branch, N-glyco inh)
CCn1c(=N)c(S(=O)(=O)c2ccc(C)cc2)cc2c(=O)n3ccccc3nc21	none (no result: RAD54 branch, N-glyco inh)
CN(C)CCCNC(=S)N(CCN(C)C)Cc1cc2cc3c(cc2[nH]c1=O)OCCO3	RAD52 anneal inh 83.9 | DNA binder FP inactive
CCS(=O)(=O)Nc1ccc2c(c1)C(=O)N(C)[C@H]1CC[C@H](CC(=O)NC)O[C@H]1CO2	none (no result: N-glyco inh)
CN1C(=O)c2cc(NC(=O)C3CCCC3)ccc2OC[C@@H]2O[C@@H](CC(=O)NCc3ccccc3F)CC[C@@H]21	none (no result: RAD54 branch, N-glyco inh)
COc1cc2c(cc1OC)CN(c1nc(CN3CCCCC3)nc3sc4c(c13)CCCC4)CC2	none (no result: MLL AF4-AF9 inh, CASP6 VEID inh, RAD54 branch, RAD52 anneal inh)
Cc1cc(/C=C2\Sc3ccccc3N2C)cc(C)[n+]1CC1CCCO1 (centres undefined)	N-glyco inh 37.5, RAD52 anneal inh 50.8 (no result: RAD54 branch) | DNA binder FP inactive
O=C1CCCCC1	RAD52 anneal inh 91.0 (no result: MLL AF4-AF9 inh) | DNA binder FP inactive
Cc1nc(N2C(=O)C(=O)/C(=C(/O)c3ccccc3)C2c2ccco2)sc1C (centres undefined)	none (no result: MLL AF4-AF9 inh, CASP6 VEID inh, RAD52 anneal inh)
O=C(NC[C@@H]1CC[C@@H]2[C@@H](CN2Cc2nccs2)O1)C1CCC1	none (no result: RAD54 branch, N-glyco inh)
C[C@@H]1CN([C@@H](C)CO)C(=O)c2cc(NC(=O)Nc3ccc4c(c3)OCO4)ccc2O[C@H]1CN(C)C(=O)Nc1ccc(C(F)(F)F)cc1	none (no result: N-glyco inh)
